Test results taken from publication PMC7826789 (International Journal of Molecular Sciences, 2021).

Legend:
Settings in all cases: Compound Concentration (nM):1000
RET(V804M) = system: RET(V804M)
RET = system: RET
RIOK1 = system: RIOK1
RIOK2 = system: RIOK2
RIOK3 = system: RIOK3
RIPK1 = system: RIPK1
RIPK2 = system: RIPK2
RIPK4 = system: RIPK4
RIPK5 = system: T1, RIPK5
T1 construct: gene DSTYK

ROCK1 = system: ROCK1
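Also: KINOMEscan scanMAX binding as percent activity remaining versus control; lower means stronger binding.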

SMILES	Percent Control (RET(V804M))	Percent Control (RET)	Percent Control (RIOK1)	Percent Control (RIOK2)	Percent Control (RIOK3)	Percent Control (RIPK1)	Percent Control (RIPK2)	Percent Control (RIPK4)	Percent Control (RIPK5)	Percent Control (ROCK1)
CN1CCN(C(=O)c2ccc(NC(=O)Nc3ccc(N(C)c4ccnc(Nc5ccc(CS(C)(=O)=O)cc5)n4)cc3)cc2)CC1.Cl [GW830263A]	0.5%	0%	2.2%	21%	0%	100%	94%	57%	5.4%	17%
Cl.O=C(Nc1ccc(Oc2ccc3[nH]c(NC(=O)c4ccccc4)nc3c2)cc1)Nc1cc(C(F)(F)F)ccc1F [GW709042A]	2.7%	0.6%	52%	100%	33%	62%	89%	100%	100%	95%
Cl.c1ccc(Cc2nc3ccc(Nc4ncnc5ccccc45)cc3[nH]2)cc1 [GR269666A]	100%	100%	100%	88%	100%	100%	67%	98%	98%	100%
Nc1ncnc2occ(-c3ccc(NC(=O)Nc4cc(C(F)(F)F)ccc4F)cc3)c12 [GW770249X]	0.1%	0%	56%	100%	44%	26%	100%	100%	80%	84%
Cl.O=C(O[C@H]1CN[C@H](C#Cc2cc3ncnc(Nc4ccc5c(cnn5Cc5ccccc5)c4)c3s2)C1)N1CCOCC1 [GSK200398A]	100%	100%	100%	100%	100%	100%	16%	84%	100%	96%
Cc1cc(O)cc(C)c1/C=C/c1cncc(C(N)=O)c1 [GW435821X]	100%	100%	99%	100%	93%	100%	21%	100%	93%	100%
COc1cc(N2CCN(C(C)C)CC2)ccc1Nc1nc(Nc2ccc(F)cc2C(=O)NC[C@@H](O)CO)c2cc[nH]c2n1 [GSK1392956A]	88%	85%	66%	27%	79%	76%	100%	84%	25%	87%
CC1=C(C(=O)Nc2ccc3[nH]ncc3c2)C(c2ccc(Cl)c(Cl)c2)CC(=O)N1 (stereo not drawn) [GSK299115A]	89%	76%	99%	100%	86%	77%	72%	78%	99%	0%
NS(=O)(=O)c1ccc(N/N=C2\C(=O)Nc3ccc(C(=O)NCCc4c[nH]cn4)cc32)cc1 [GW300660X]	100%	100%	74%	100%	78%	100%	100%	80%	59%	67%
COc1cccc(-n2ncc3c(N/N=C/c4ccncc4)ncnc32)c1 [GW784752X]	87%	97%	79%	75%	94%	89%	38%	3.9%	100%	74%
CCn1c(-c2nonc2N)nc2c(C#CC(C)(C)O)nc(OCCNC)cc21.Cl [GSK949675]	100%	96%	100%	91%	100%	100%	100%	100%	99%	57%
NS(=O)(=O)c1ccc(N/N=C2\C(=O)Nc3ccc(C(=O)NCc4ccncc4)cc32)cc1 [GW300657X]	84%	92%	62%	77%	63%	89%	100%	72%	47%	64%
COc1cc2ncnc(Nc3ccc4c(cnn4Cc4ccccc4)c3)c2cc1OC.Cl [GW282449A]	100%	75%	97%	88%	100%	100%	27%	100%	71%	94%
CN(C)CCNC(=O)Nc1ccc(N(C)c2ccnc(Nc3ccc(CS(C)(=O)=O)cc3)n2)cc1.Cl [GW830900A]	86%	60%	9.5%	90%	17%	99%	94%	60%	32%	9.4%
O=C(Nc1n[nH]c2nc(-c3ccc(O)cc3)c(Br)cc12)C1CC1 [SB-725317]	96%	100%	55%	82%	56%	100%	100%	90%	100%	100%
CC(C)COC(=O)c1ccc2c(c1)/C(=C/Nc1ccc(S(N)(=O)=O)cc1)C(=O)N2 [GW416981X]	26%	100%	21%	100%	15%	100%	100%	100%	48%	36%
O=C1Nc2ccc(C(=O)c3ccco3)cc2C1=Cc1cc(Cl)c(O)c(Cl)c1 [GW406108X]	28%	96%	46%	73%	30%	100%	75%	91%	54%	77%
Cl.O=C(Nc1ccc(Oc2ccc3[nH]c(NC(=O)c4ccco4)nc3c2)cc1)Nc1cc(C(F)(F)F)ccc1F [GW683134A]	0.4%	0%	64%	98%	40%	21%	48%	100%	100%	73%
CN(C)c1cc2c(Nc3ccc4c(cnn4Cc4ccccc4)c3)ncnc2cn1 [GW282974X]	89%	86%	98%	100%	100%	53%	27%	74%	90%	100%
COc1ccc2c(-c3ccnc(Nc4cccc(OC(F)(F)F)c4)n3)cnn2n1 [GW810372X]	100%	100%	42%	29%	51%	100%	100%	77%	100%	100%

SMILES	Percent Control (RET(V804M))	Percent Control (RET)	Percent Control (RIOK1)	Percent Control (RIOK2)	Percent Control (RIOK3)	Percent Control (RIPK1)	Percent Control (RIPK2)	Percent Control (RIPK4)	Percent Control (RIPK5)	Percent Control (ROCK1)
COc1ccccc1-c1cc(/C=C2\C(=O)Nc3ncc(Br)cc32)cc(Br)c1O [GW442130X]	100%	100%	100%	17%	100%	100%	100%	100%	100%	96%
C/C(Nc1ccc(S(N)(=O)=O)cc1)=C1/C(=O)Nc2ccccc21 [GW335962X]	100%	96%	82%	100%	69%	96%	83%	86%	48%	83%
NS(=O)(=O)c1ccc(Nc2ncc(-c3ccccc3)o2)cc1 [GW572399X]	100%	100%	73%	100%	89%	100%	100%	100%	94%	85%
NS(=O)(=O)c1ccc(N/N=C2\C(=O)Nc3ccc(Cl)cc32)cc1 [GW280670X]	100%	100%	74%	100%	89%	100%	100%	100%	100%	100%
COc1ccc2[nH]c3c4[nH]c5ccc(OC)cc5c4c4c(c3c2c1)C(=O)NC4=O [GW296115X]	21%	41%	58%	89%	100%	90%	60%	83%	27%	72%
C[C@@H](Oc1cc(-n2cnc3ccc(OC4CCN(C)CC4)cc32)sc1C(N)=O)c1ccccc1Cl [GSK579289A]	84%	99%	13%	91%	34%	89%	87%	33%	93%	87%
COc1cccc(-c2c[nH]c3c(N/N=C/c4ccncc4)ncnc23)c1 [GW814408X]	100%	85%	49%	76%	66%	100%	41%	13%	100%	79%
COc1ccc(COc2ccc(Cc3cnc(N)nc3N)cc2OC)cc1 [GW632580X]	100%	100%	56%	100%	65%	95%	98%	84%	97%	100%
NS(=O)(=O)c1ccc(N/N=C2\C(=O)Nc3ccc(-c4cnco4)cc32)cc1 [GW276655]	92%	82%	27%	69%	51%	76%	84%	87%	68%	8.8%
CCc1ccc(Oc2nccc(-c3c(-c4ccc(F)cc4)ncn3C3CCNCC3)n2)cc1 [SB-242719]	100%	100%	57%	97%	72%	100%	59%	100%	82%	100%
COc1cc(C)c(N(C)C(=O)CN(C)C)cc1Nc1nc(Nc2cccc(F)c2C(N)=O)c2cc[nH]c2n1 [GSK2219385]	71%	87%	73%	74%	74%	95%	100%	74%	88%	100%
CCS(=O)(=O)c1ccc(OC)c(Nc2ncc(-c3cccc(F)c3)o2)c1 [GW621970X]	100%	67%	94%	71%	100%	85%	57%	100%	100%	96%
COc1ccc2cc(-c3c(-c4ccncc4)nc(-c4ccc(S(C)(=O)=O)cc4C)n3C)ccc2c1 [SB-633825]	97%	72%	22%	92%	78%	34%	81%	61%	75%	78%
CC1=C(C(=O)Nc2ccc3[nH]ncc3c2)C(c2ccc3ccccc3c2)CC(=O)N1 (stereo not drawn) [GSK270822A]	66%	28%	74%	100%	88%	97%	90%	68%	96%	
COC(=O)Nc1nc2ccc(Oc3ccc(NC(=O)Nc4cc(C(F)(F)F)ccc4F)cc3)cc2s1.Cl [GW693917A]	0.5%	0.1%	62%	100%	54%	45%	25%	76%	100%	79%
COc1cc2ncn(-c3cc(O[C@H](C)c4ccccc4Cl)c(C(N)=O)s3)c2cc1OC [GSK237701A]	77%	54%	26%	100%	19%	61%	100%	87%	84%	69%
Cl.O=S1CCN(Cc2ccc(-c3ccc4ncnc(Nc5ccc(OCc6ccccc6)c(F)c5)c4c3)o2)CC1 [GW576924A]	100%	100%	93%	83%	100%	100%	43%	92%	87%	100%
COc1cc(C=NNc2ncnc3c2cnn3-c2ccccc2)ccc1O [GW513184X]	100%	44%	32%	45%	16%	96%	50%	9.1%	90%	97%
COc1cc(/C=N/Nc2ncnc3[nH]ncc23)ccc1O [GW578748X]	77%	5.9%	47%	8.9%	46%	100%	100%	6.9%	75%	63%
CCS(=O)(=O)c1ccc(OC)c(Nc2ncc(-c3cccc(OC)c3)o2)c1 [GW580509X]	75%	55%	100%	82%	98%	100%	88%	90%	91%	100%
